Laboratory results as given in PubChem BioAssay AID1224862 (National Center for Advancing Translational Sciences (NCATS), 2016).
Results filed as inconclusive are left out. A call without a number means that no potency is given here. Active and inactive are the calls of the source. Calls follow the shape of the dose curve; as a rule, active = well fitted cell-killing curve with a large enough effect; inconclusive = small, poorly fitted or top-dose-only effect, or effect the other way; inactive = flat fitted curve, though single readings scatter.

experiment: Compound cytotoxicity measured by an ATP content assay as a counter-screen for lead compounds in human astrocytoma cell line (SNB-19); conditions: SNB-19 astrocytoma viability, ATP luminescence; series mostly up to 46.1 µM
Summary of the method: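 SNB-19 cells, 250 per well, were treated with compounds for 6, 24 or 72 h after overnight seeding. The ATP detection reagent was added 1:1 and luminescence read after 10 min at room temperature, with the signal converted to percent inhibition of viability.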

Row | SMILES | Potency
1 | CCOCCOC(=O)/C=C/c1ccc(OC)cc1 | inactive
2 | Nc1ccc(N=Nc2ccccc2)c(N)n1 | inactive
3 | O=C(CS)Nc1ccccc1 | inactive
4 | C[C@@H](O[C@H]1OCCN(Cc2n[nH]c(=O)[nH]2)[C@@H]1c1ccc(F)cc1)c1cc(C(F)(F)F)cc(C(F)(F)F)c1 | inactive
5 | CN1CC(=O)N/C1=N/C(=O)Nc1cccc(Cl)c1 | inactive
6 | CCCC(=O)OC[C@@H](OC(=O)CCC)[C@@H](OC(=O)CCC)[C@H](Cn1c2nc(=O)[nH]c(=O)c-2nc2cc(C)c(C)cc21)OC(=O)CCC | inactive
7 | CC1=C(CO)C(=O)O[C@@H]([C@@H](C)[C@H]2CC[C@H]3[C@@H]4C[C@H]5O[C@]56[C@@H](O)C=CC(=O)[C@]6(C)[C@@H]4CC[C@]23C)C1 | inactive
8 | CC(C)OC(=O)CCCC=CC[C@@H]1[C@H](C=C[C@@H](O)COc2cccc(C(F)(F)F)c2)[C@H](O)C[C@@H]1O | inactive
9 | CCCCCCCCCCCC(=O)[O][Sn]([CH2]CCC)([CH2]CCC)[O]C(=O)CCCCCCCCCCC | inactive
10 | O=C(O)c1ccccc1NCCc1ccccc1 | inactive
11 | CC(C)c1ccc2oc3nc(N)c(C(=O)O)cc3c(=O)c2c1 | 1.55 µM (active)
12 | Cc1ccc(O)c(N=Nc2ccccc2)n1 | 7.74 µM (active)
13 | CC(C(=O)O)c1ccc(C(=O)c2ccccc2)s1 (stereo not drawn) | inactive
14 | c1ccc(CCNc2nc(-c3ccccc3)cs2)cc1 | inactive
15 | CCCS(=O)c1ccc2nc(NC(=O)OC)[nH]c2c1 (stereo not drawn) | inactive
16 | Cc1ccc(O)c(-n2nc3ccccc3n2)c1 | inactive
17 | O=C(Nc1ccc(OC(F)(F)F)cc1)c1sccc1NCc1ccnc2ccccc12 | inactive
18 | O=C(O)[C@H](CC(=O)N1C[C@@H]2CCCC[C@H]2C1)Cc1ccccc1 | inactive
19 | Cc1c(N)c(=O)n(-c2ccccc2)n1C | inactive

Row | SMILES | Potency
20 | O=C(Oc1ccccc1)c1cccc(C(=O)Oc2ccccc2)c1 | inactive
21 | CNC(=O)c1ccccc1Sc1ccc2c(/C=C/c3ccccn3)n[nH]c2c1 | 10.9 µM (active)
22 | Cc1cccc(C#Cc2ccccc2)n1 | 24.5 µM (active)
23 | CCN1CCC(n2cc(CNc3cc(Cl)c4ncc(C#N)c(Nc5ccc(F)c(Cl)c5)c4c3)nn2)CC1 | inactive
24 | CN(C)c1cc(NC(=O)CNC(C)(C)C)c(O)c2c1C[C@@H]1C[C@H]3[C@H](N(C)C)C(=O)C(C(N)=O)=C(O)[C@@]3(O)C(=O)C1=C2O | inactive
25 | CC(=O)OC(C)OC(=O)C(C)c1ccc(-c2ccccc2)c(F)c1 (stereo not drawn) | inactive
26 | NC1CCC(Nc2nc(Nc3ccc(C(=O)N4CCCCC4)cc3)c3ncn(-c4cccc(F)c4)c3n2)CC1 (stereo not drawn) | inactive
27 | O=S(=O)(O)c1ccc2nc(-c3ccccc3)[nH]c2c1 | inactive
28 | COc1ccc(-c2cc(=S)ss2)cc1 | inactive
29 | O=C(O)c1cc([N+](=O)[O-])ccc1NCCCc1ccccc1 | inactive
30 | O=C(O)c1ccccc1Nc1cccc(C(F)(F)F)c1 | inactive
31 | Cc1ccc(C(=O)c2ccc(CC(=O)O)n2C)cc1 | inactive
32 | CC(C)(C)COc1ccc(-n2cc(C(=O)O)cn2)cc1C#N | inactive
33 | CC(C(=O)O)c1ccc(-c2ccccc2)c(F)c1 (stereo not drawn) | inactive
34 | O[C@@H](COc1cccc2ncccc12)CN1CCN(C2c3ccccc3[C@@H]3[C@H](c4ccccc42)C3(F)F)CC1 (stereo partly drawn) | inactive
35 | C[C@H](NC(=O)C(=O)Nc1ccccc1C(C)(C)C)C(=O)N[C@@H](CC(=O)O)C(=O)COc1c(F)c(F)cc(F)c1F | inactive
36 | CCC(C(=O)O)c1ccc(N2Cc3ccccc3C2=O)cc1 (stereo not drawn) | inactive
37 | CN1CC(=O)N2C(Cc3c([nH]c4ccccc34)[C@H]2c2ccc3c(c2)OCO3)C1=O (stereo partly drawn) | inactive
38 | CC=CC[C@@H](C)C(=O)[C@H]1C(=O)N[C@@H](C(C)C)C(=O)N(C)CC(=O)N(C)[C@@H](CC(C)C)C(=O)N[C@@H](C(C)C)C(=O)N(C)[C@@H](CC(C)C)C(=O)N[C@@H](C)C(=O)N[C@H](C)C(=O)N(C)[C@@H](CC(C)C)C(=O)N(C)[C@@H](CC(C)C)C(=O)N(C)[C@@H](C(C)C)C(=O)N1C | inactive
